Bioassay records: PubChem, Broad Institute
This is one part of a sample in which hits are shown more often than they occur.
C diff growth – C. difficile growth inhibition. Clostridium difficile clinical isolate growth, OD600, 24 h; hits give low values. growth activity, negative = inhibition, % at 16 µg/mL (by protocol). actives 0.25% (n = 86,000). AID 1259249;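 active means mean growth activity at or below -80% and every replicate also at or below -80%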;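 further: 0% = DMSO wells and -100% = levofloxacin 16 µg/mL wells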
* = called active by the depositor; ! = not active in a repeat.

SMILES | C diff growth
CCNC(=O)C[C@H]1CC[C@@H]2[C@H](COc3ccc(NC(=O)c4ccccc4Cl)cc3C(=O)N2C)O1 | -5.0
C[C@@H]1CN([C@@H](C)CO)C(=O)c2cc(-c3ccc(F)cc3)cnc2O[C@@H]1CN(C)Cc1cncnc1 | 0.2
CC(C)NC(=O)N1CC2(C1)[C@H](c1ccccc1)[C@H](CO)N2C(=O)C1CCCCC1 | 6.9
Cc1cccc(-c2ccc(C3[C@@H]4CN(Cc5cccnc5)C[C@H]3N4)cc2)c1 (stereo partly specified) | -1.4
C[C@H](CO)N1C[C@H](C)[C@H](CN(C)CC2CCCCC2)OCCCC[C@H](C)Oc2ccc(NC(=O)Nc3ccc(C(F)(F)F)cc3)cc2C1=O | -82.1*
C[C@@H]1CN([C@@H](C)CO)C(=O)c2cc(NC(=O)Nc3ccc(C(F)(F)F)cc3)ccc2O[C@@H](C)CCCCO[C@@H]1CN(C)CC1CCCCC1 | -12.0
O=C(NCC[C@@H]1CC[C@H](NC(=O)C2CCC2)[C@H](CO)O1)Nc1ccc(Cl)cc1 | -0.8
O=C(C[C@@H]1CC[C@H]2[C@@H](COC[C@H](O)CN2C(=O)Nc2ccc(F)cc2)O1)NCC1CC1 | 29.0
O=S(=O)(c1ccc(F)cc1)N1CC[C@@H]2[C@@H](CO)Nc3ccc(C#Cc4cccc(F)c4)cc3[C@@H]21 | 36.0
O=C(Nc1cc(F)ccc1F)N1CCCCN2[C@H](C1)[C@H](c1ccc(C3=CCCCC3)cc1)[C@@H]2CO | 11.1
CCCN(C)C[C@@H]1OCCCC[C@@H](C)Oc2ccc(NC(=O)Nc3ccc(C(F)(F)F)cc3)cc2C(=O)N([C@H](C)CO)C[C@@H]1C | -19.4
C[C@@H]1CN([C@@H](C)CO)C(=O)c2cc(NC(=O)CCC(F)(F)F)ccc2O[C@@H]1CN(C)Cc1ccc2c(c1)OCO2 | -3.8
O=C(C[C@H]1CC[C@H]2[C@@H](COC[C@H](O)CN2C(=O)Nc2ccc(C(F)(F)F)cc2)O1)NCC1CCCCC1 | -41.6
CCNC(=O)C[C@@H]1CC[C@H]2[C@@H](COC[C@@H](O)CN2C(=O)Nc2ccc(C(F)(F)F)cc2)O1 | -100.0*
COCC#Cc1cnc2c(c1)C(=O)N([C@H](C)CO)C[C@@H](C)[C@@H](CN(C)C(=O)Nc1ccccc1F)O2 | 2.8
C[C@@H]1CN([C@H](C)CO)C(=O)c2cccc(NC(=O)Nc3ccc(C(F)(F)F)cc3)c2O[C@@H]1CN(C)Cc1ccc(Oc2ccccc2)cc1 | -25.4
N#C[C@H]1[C@H](c2ccc(-c3cccc(F)c3)cc2)[C@H](CO)N1S(=O)(=O)c1cccc(F)c1 | 6.9
O=C(C[C@H]1CC[C@H]2[C@@H](COC[C@H](O)CN2C(=O)Nc2ccc(C(F)(F)F)cc2)O1)NCCc1ccncc1 | -17.7
CCC(=O)Nc1ccc2c(c1)C(=O)N(C)[C@H]1CC[C@H](CC(=O)NCCN3CCCCC3)O[C@H]1CO2 | -3.1
CCNC(=O)C[C@H]1CC[C@H]2[C@@H](COC[C@@H](O)CN2C(=O)Nc2ccc(C(F)(F)F)cc2)O1 | -101.6*!
CO[C@@H]1CN(C)C(=O)c2cc(NC(=O)Nc3ccc(Cl)c(Cl)c3)ccc2OC[C@@H](C)NC[C@@H]1C | -96.8*
O=C(C[C@@H]1CC[C@@H]2[C@H](COC[C@H](O)CN2C(=O)Nc2ccc(C(F)(F)F)cc2)O1)NCC1CCCCC1 | -100.8*!
COc1cccc(-c2ccc3c(c2)[C@H]2[C@H](CCN2C(=O)c2ccccc2F)[C@H](CO)N3C)c1 | -0.1
O=C(NCC[C@@H]1CC[C@H](NC(=O)C2CC2)[C@@H](CO)O1)Nc1ccc(C(F)(F)F)cc1 | -94.0*
Cc1ccccc1-c1ccc2c(c1)O[C@H](CN(C)C(=O)C1CC1)[C@@H](C)CN([C@H](C)CO)S2(=O)=O | 0.2
SMILES | C diff growth
CO[C@@H]1CN(C)C(=O)c2cc(NC(=O)Nc3ccc(Cl)c(Cl)c3)ccc2OC[C@H](C)NC[C@H]1C | -98.4*
COc1ccccc1C(=O)Nc1ccc2c(c1)C(=O)N(C)C[C@H](OC)[C@@H](C)CN(CC1CC1)[C@@H](C)CO2 | 3.4
O=C(Nc1cccc(F)c1)N1CCCCN2[C@H](C1)[C@@H](c1ccc(C#Cc3ccccc3)cc1)[C@@H]2CO | 2.7
CCCN(C)C[C@H]1OCCCC[C@@H](C)Oc2ccc(NC(=O)Nc3ccc(C(F)(F)F)cc3)cc2C(=O)N([C@@H](C)CO)C[C@H]1C | -107.0*
C/C=C/c1ccc([C@@H]2[C@H](CO)N(C(=O)C3CCCC3)C23CN(S(=O)(=O)CC)C3)cc1 | -4.4
C[C@@H](O)C#Cc1ccc([C@@H]2[C@@H](CO)N3CCCCN(C(=O)c4cccc(F)c4)C[C@@H]23)cc1 | 2.6
COc1ccc(CN(C)C[C@@H]2Oc3c(NC(=O)Nc4ccc(C(F)(F)F)cc4)cccc3C(=O)N([C@H](C)CO)C[C@@H]2C)cc1 | 16.9
C[C@H]1CN([C@@H](C)CO)C(=O)c2cc(-c3ccccc3F)cnc2O[C@H]1CN(C)C(=O)NC1CCCC1 | -0.1
CC(=O)N[C@H]1CC[C@@H](CCNC(=O)Nc2ccc(C(F)(F)F)cc2)O[C@H]1CO | -10.8
COc1ccc2c3c(n(C)c2c1)[C@@H](CO)N(C(=O)Nc1ccc(F)cc1)CC31CCN(C(=O)NC(C)C)CC1 | -8.0
OC[C@H]1[C@@H](c2ccc(C3=CCCC3)cc2)[C@@H]2CN(Cc3ccncc3)CCCCN12 | -0.2
O=C(NCC[C@H]1CC[C@@H](NC(=O)C2CC2)[C@H](CO)O1)Nc1ccc(C(F)(F)F)cc1 | 19.8
O=C(C[C@@H]1CC[C@@H]2[C@H](COC[C@@H](O)CN2C(=O)Nc2ccc(C(F)(F)F)cc2)O1)NCC1CCCCC1 | 58.3
C[C@@H]1CN([C@@H](C)CO)C(=O)c2cccc(NC(=O)c3cnccn3)c2O[C@H]1CN(C)CC1CC1 | -0.9
C[C@H](CO)N1C[C@H](C)[C@@H](CN(C)Cc2ccc(C(=O)O)cc2)Oc2ncc(C3=CCCC3)cc2C1=O | -3.0
C[C@@H]1CN([C@@H](C)CO)C(=O)Cc2cc(NC(=O)Cc3cn(C)c4ccccc34)ccc2O[C@H]1CN(C)Cc1ccc(C(F)(F)F)cc1 | 7.0
Cc1cc(C)cc(NC(=O)Nc2ccc3c(c2)C(=O)N(C)[C@@H]2CC[C@@H](CC(=O)O)O[C@H]2CO3)c1 | 1.4
C[C@H](CO)N1C[C@H](C)[C@H](CN(C)S(=O)(=O)c2cn(C)cn2)OCCCC[C@H](C)Oc2ccc(NC(=O)c3ccncc3)cc2C1=O | -4.3
C/C=C/c1ccc([C@H]2[C@@H](CO)N(C(C)=O)[C@H]2CN(C(=O)COC)C(C)C)cc1 | -5.4
C[C@@H]1CN([C@@H](C)CO)C(=O)c2cc(NC(=O)CCCN(C)C)ccc2O[C@@H](C)CCCCO[C@@H]1CN(C)S(=O)(=O)c1cn(C)cn1 | -9.1
COc1ccc(NC(=O)N2CC[C@H]3[C@@H]2c2cc(Br)ccc2N(C)[C@H]3CO)cc1 | -98.5*
O=C1CN(S(=O)(=O)Cc2ccccc2)C[C@@H]2[C@H](c3ccc(C#Cc4ccc(F)cc4)cc3)[C@H](CO)N12 | 0.2
Cc1noc(C)c1NC(=O)N(C)C[C@@H]1OCCCC[C@@H](C)Oc2ccc(N(C)C)cc2C(=O)N([C@H](C)CO)C[C@H]1C | 1.9
Cc1noc(C)c1S(=O)(=O)Nc1ccc2c(c1)CC(=O)N([C@@H](C)CO)C[C@H](C)[C@H](CN(C)S(=O)(=O)c1c(C)noc1C)O2 | 11.4
COc1ccc(C#Cc2ccc3c(c2)[C@H]2[C@H](CCN2C(=O)c2ccncc2)[C@H](CO)N3)cc1 | 52.8
C[C@@H]1CN([C@@H](C)CO)C(=O)c2cccc(NC(=O)Nc3ccc(C(F)(F)F)cc3)c2O[C@@H]1CN(C)Cc1ccc(Oc2ccccc2)cc1 | -96.3*
O=C(C[C@@H]1CC[C@H]2[C@@H](COC[C@H](O)CN2C(=O)Nc2ccc(Cl)cc2)O1)N1CCCCC1 | 2.8
